NPC1 promoter act = NPC1 promoter activation; Huh7 NPC1 promoter luciferase reporter, 24 h; Potency, µM (top dose mostly 9.22 µM), inactives show top-dose activation, actives largely listed as activators; hit rate 2.4% among 320,000; AID 485313; note: % of control where 0% means no effect; nearly all actives have a fitted effect of over 60% in size
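Stably transfected Huh7 (NPC1 promoter→luciferase), 1500 cells/well in Opti-MEM + 10% FBS, 2 h settle, then compound 24 h at 37 °C. Luminescence after 10 min with Amplite reagent.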
SMN2 splice enh = increases expression of the SMN2 splice variant; HEK293 SMN2-luciferase splicing reporter, luminescence, 30-36 h; Potency, µM (top dose mostly 46.1 µM), inactives show at the highest dose activity change, positive = activation, actives largely listed as activators; hit rate 2.8% among 210,000; AID 1458; note: % of control where 0% means no effect; nearly all actives have a fitted effect of over 55% in size
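HEK293 cells carry an SMN2 minigene-luciferase reporter in which exon 7 inclusion puts luciferase in frame. Cells were seeded at 2000 cells/well, attached for 10-12 hours, then exposed to compounds for 30-36 hours at 37C before ONE-Glo luminescence.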
ELG1 genotox = inducers of genotoxicity in HEK293T ELG1-luciferase cells. HEK293T ELG1-luciferase reporter, luminescence, 16 h. Potency, µM (series often up to 46 µM), inactives show at the highest dose activity change, positive = activation, most hits filed as activators. AID 504466. hit rate 1.3% among 330,000; note: % of control where 0% means no effect; nearly all actives have a fitted effect of over 60% in size
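HEK293T cells expressing luciferase-tagged ELG1 were treated with compound or DMSO for 16 hr at 37°C. Luciferase activity was then read after 30 min with ONE-Glo at room temperature; rising signal flags genetic stress.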
FLuc modulator = firefly luciferase modulation, counter-screen for miR-21 project. P08659. purified FLuc, Km substrates, luminescence inhibition. Potency, µM (titrated, usually from 57.5 µM), without a hit: at the top dose activity change, negative = inhibition, actives largely listed as inhibitors. hit rate 6.9% among 360,000. AID 588342;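 note: plate controls were vehicle for no effect and reference inhibitor for full effect; nearly all actives have a fitted effect of over 55% in size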
Target sequence (P08659 whole entry, looked up): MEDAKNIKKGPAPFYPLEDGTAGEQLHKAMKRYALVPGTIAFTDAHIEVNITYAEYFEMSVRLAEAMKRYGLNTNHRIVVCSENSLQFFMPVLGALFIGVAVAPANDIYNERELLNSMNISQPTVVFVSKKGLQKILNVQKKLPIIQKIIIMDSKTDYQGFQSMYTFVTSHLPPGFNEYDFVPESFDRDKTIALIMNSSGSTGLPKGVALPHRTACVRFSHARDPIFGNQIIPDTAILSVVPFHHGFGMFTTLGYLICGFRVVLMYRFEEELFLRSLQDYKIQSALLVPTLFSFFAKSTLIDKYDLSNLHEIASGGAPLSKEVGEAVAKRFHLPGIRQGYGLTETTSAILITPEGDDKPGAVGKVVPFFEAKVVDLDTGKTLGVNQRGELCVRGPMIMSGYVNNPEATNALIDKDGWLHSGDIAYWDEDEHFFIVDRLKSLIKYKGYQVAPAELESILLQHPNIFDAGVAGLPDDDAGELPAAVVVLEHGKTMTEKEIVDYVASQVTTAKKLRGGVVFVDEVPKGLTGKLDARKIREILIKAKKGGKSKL
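Biochemical qHTS of compounds, final roughly 60 µM downward over six points, against 10 nM purified firefly luciferase using Km concentrations of substrates (10 uM D-luciferin, 10 uM ATP) in Tris acetate pH 7.5 buffer; luminescence output.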
Rab9 prom act = Rab9 promoter activation; Huh7 Rab9 promoter-luciferase reporter, luminescence, 24 h; Potency, µM (highest dose often 9.22 µM), for inactives: at the top dose activation, negative = inhibition, hits mostly activators; hit rate 2.8% among 320,000; AID 485297; note: % of control where 0% means no effect; nearly all actives have a fitted effect of over 60% in size
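Rab9 promoter-driven luciferase in stably transfected Huh7 cells; 1500 cells/well rested 2 h, exposed to compound in DMSO for 24 h at 37 °C, 5% CO2. Luminescence read 10 min after adding luciferase reagent at ambient temperature.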
ELG1 DNA repair = inhibitors of ELG1-dependent DNA repair in HEK293T cells; hit rate 2.3% among 330,000; Potency, µM (top dose mostly 46.1 µM), for inactives: at the top dose activity change, negative = inhibition, actives largely listed as inhibitors; HEK293T ELG1-luciferase reporter, luminescence, 16 h; DNA damage induced by 5-fluorouridine; note: % is set by controls: 0 for no effect and ±100 for the full control effect; nearly all actives have a fitted effect of over 55% in size
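In this reporter screen, reduction of luminescence relative to DMSO vehicle indicated activity. Compounds and 5-fluorouridine were added together to 2,000 cells per well, incubated for 16 hr at 37 °C, then developed with ONE-Glo.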
The depositor's hits bear a star; ? = inconclusive; nt = no result given; [ ] = dose if it differs, or a comment. Hits are enriched below; roughly 9.3% of the tested compounds scored in any of these assays. Calls come from the whole dose curve; as a rule, active = well fitted curve in the direction sought with a large enough effect; inconclusive = small, poorly fitted or top-dose-only effect, or another doubt; inactive = no such curve, though single readings can be large; an effect the other way counts as inactive or inconclusive. Potency is the fitted concentration of half-maximal effect.

SMILES | NPC1 promoter act | SMN2 splice enh | ELG1 genotox | FLuc modulator | Rab9 prom act | ELG1 DNA repair
COc1ncc2nc(-c3ccc(Cl)cc3)c(=O)n(CCc3ccccc3)c2n1 | nt | 0.6% | nt | nt | nt | nt
O=C(NC1CC(=O)N(c2ccc(F)cc2)C1)N1CCN(C(=O)c2ccco2)CC1 (stereo not given) | -1.7% | nt | -1.1% | 3.9% | -4.7% | 10.8%
Cc1ccc(NC(=O)CCc2c(C)nn(-c3ccc(N4CCOCC4)nn3)c2C)cc1F | ? | nt | 11.5% | 13.5µM* | ? | 0.9%
C[C@H]1CN([C@@H](C)CO)C(=O)Cc2cc(NC(=O)Cc3cn(C)c4ccccc34)ccc2O[C@@H]1CN(C)S(=O)(=O)c1cn(C)cn1 | nt | nt | 3.8% | nt | nt | 7.6%
COc1ccc(Cl)cc1S(=O)(=O)N(C)CC(=O)NCc1ccc2c(c1)OCO2 | -5.7% | nt | 0.6% | 0.4% | -2.7% | -9.5%
COCCNC(=O)c1cnn2c(C(F)(F)F)cc(-c3ccc(C)cc3)nc12 | -4.8% | -12.9% | -10.6% | 0.9% | -11.0% | 5.8µM*
CSc1ccc(CCNC(=O)C(C)n2c(C)c3cnn(-c4ccccc4)c(=O)c3c2C)cc1 (stereo not given) | nt | -24.8% | nt | 0.9% | nt | nt
O=C(NN=C(Cc1ccccc1)Cc1ccccc1)c1ccccc1O | -5.7% | 1.1% | 0.7% | 12µM* | -17.8% | ?
CCC1CCCCN1C(=O)Nc1ccc(F)cc1 (stereo not given) | -1.8% | 7.4% | 9.0% | 5.6% | 2.8% | -1.8%
COc1ccc(NC(=S)N2CCCCCC2)cc1OC | -0.4% | 14.4% | 3.2% | 3.3% | -1.2% | -0.4%
Cc1ccc(-c2nnc(Nc3ccc4c(c3)OCO4)c3ccccc23)cc1S(=O)(=O)NC(C)C | 0.8% | 0.8% | -6.0% | 5.36µM* | -0.5% | 14.6µM*
Cc1ncc(CO)c(/C=N/NC(=O)c2cc(O)c(O)c(O)c2)c1O | -2.3% | -19.9% | 0.6% | -18.4% | -5.5% | 8.7%
CN(C)C(=O)NC1c2ccccc2-c2ccccc21 | 1.4% | nt | -7.2% | 4.9% | -2.6% | -4.6%
COc1cccc(CNC(=O)CCNC(=O)c2ccc(Br)o2)c1 | -2.2% | nt | 0.1%[9.26 µM] | -1.0% | 1.3% | -0.5%
COc1ccc(-c2cc(C(=O)Nc3ccc(S(=O)(=O)Nc4onc(C)c4C)cc3)c3ccccc3n2)cc1OC | 8.2% | nt | 1.6% | 13.5µM* | 8.9% | ?
Cc1nn(-c2ccccc2)c(Cl)c1/C=N/O | -6.1% | ? | 7.8% | ? | 0.2% | 4.6%
NS(=O)(=O)c1cccc(NC(=O)c2cccc(Oc3ccccc3)c2)c1 | 6.1% | nt | 3.8% | 10.7µM* | 6.2% | -19.2%
Cc1ccc(NC(=O)c2cc3ccccn3n2)cc1F | nt | nt | nt | 2.39µM* | nt | nt
Cc1ccc2c(c1)sc(=NC(=O)C1CC1)n2C | 2.51µM* | nt | ? | 8.49µM* | 3.55µM* | ?
O=C(O)c1cccc(NCc2cccnc2)c1 | 3.6% | 14.7% | 17.2% | 1.1% | 1.8% | ?
O=C(CNC(=O)c1cccs1)N/N=C/c1c(F)cccc1Cl | 13.2% | nt | ? | 21.3µM* | 16.3% | ?
COc1ccc2oc(=O)c(-c3nc(-c4cccs4)no3)cc2c1 | nt | nt | nt | 1.1% | nt | nt
Cc1ccc(-c2nc3s/c(=C\c4ccco4)c(=O)n3n2)cc1 | -3.9% | 0.3% | -1.4% | 0.757µM* | 4.2% | ?
CCCCC(=O)N(Cc1nc2sc(C)c(C)c2c(=O)[nH]1)C1CCCC1 | 0.0% | nt | -1.0% | -4.3% | -2.3% | 20.6µM*
Cc1ccc(-c2cc(C(F)F)nc(N3CCOCC3)n2)cc1 | -5.5% | -7.7% | -6.5% | -1.7% | -5.9% | -20.9%
O=C(Nc1cccc(S(=O)(=O)Nc2ccc(Cl)cc2)c1)c1ccc(Cl)nc1 | -20.8% | nt | 0.4% | 3.1% | -23.3% | ?
CCOC(=O)C1(CC2CC2)CCN(Cc2cnc(N(C)C)s2)CC1 | -4.6% | nt | 0.2% | -0.4% | -1.4% | 19.6%
CCOc1ccc(Br)cc1C(=O)N/N=C/c1ccccn1 | -6.7% | nt | -9.5% | -2.1% | -1.7%[1.84 µM] | 11.6µM*
COC(=O)[C@@H]1C(O)[C@@H](C(=O)OC)[C@H](C)N(C)[C@@H]1C (stereo not given in full) | nt | -5.4%[9.22 µM] | nt | nt | nt | nt
COc1ccc(CCC(C)Nc2ccc(F)c(F)c2)cc1 (stereo not given) | -0.6% | -16.5% | -1.1% | 0.3% | -0.5% | 14.1%
